For orientation: inhibition means the relative decrease from the control value, in per cent.

SMILES strings stand for the structures. Where “and” joins values, the source holds several entries; their conditions need not be identical. Identical values can stand only once. Calls of active or inactive are those of the source.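 Rule for the calls, unless noted: active = inhibition at or above 50% relative to wild type and mutant plate controls; inactive = inhibition below 50%.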

Assay [1] in a line: inhibitors of TNFa-induced NFkB p65 translocation, primary screen, imaging, HUVEC, MLSMR starter and 10KST1 sets (AID 438;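 active = inhibition above 20% together with a positive visual image hit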;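 note: compound added about 3h40 before a 20 min TNFalpha stimulation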;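 for inhibition: signal is the nuclear over cytoplasmic p65 intensity ratio per well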). The settings on record: HUVEC TNFa-induced p65 nuclear translocation; cell count: measured here: nuclei count (cytotoxicity indicator), at 2.08 µM; inhibition: at 2 µM, stronger effect = higher value, 0% TNFa-plus-vehicle, 100% no-TNFa wells.
Assay [2] can be described thus: reduction of polyQ htt aggregates in cells – imaging, exon1htt(103Q)mCFP cells, high-content imaging, primary screen (AID 483;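 active = visual image review flags a hit and inhibition of aggregation exceeds 20%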;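 note: compound exposure lasted 3 days before fixation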;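 for nuclei count: percent of the per-plate median nuclei count of sample wells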). The following applies: exon1htt(103Q)mCFP cell line, aggregate imaging, at 2 µM; inhibition of aggregation: stronger effect = higher value; nuclei count: measured here: cell count, toxicity.
Assay [3] can be described thus: endothelial E-selectin expression blockers – imaging, HUVEC, immunofluorescence, MLSMR starter and 10KST1 sets, primary screen (AID 487;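 active = visually confirmed hit in the image check and inhibition above 20%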;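 for inhibition: signal is fraction of cell area covered by stained E-selectin grains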;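 for nuclei count: 100% = median nuclei count of all wells on the same plate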). The settings on record: HUVEC TNFalpha-induced E-selectin immunofluorescence imaging, at 2 µM; inhibition: stronger effect = higher value; nuclei count: measured here: cell number, toxicity.
Assay [4] can be described thus: Primary imaging screen for DUSP6 inhibitors that restore phospho-Erk in transfected HeLa cells, chemical complementation (AID 609;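 active = compounds giving at least 50% inhibition in the cell-based MKP-3 phosphatase rescue imaging test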;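 for inhibition: phospho-Erk level distribution per well compared with pooled transfected vehicle control wells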). The settings on record: HeLa MKP-3 transfected, phospho-Erk imaging KS statistic, at 10 µM, cells stimulated with TPA for 15 min.
Assay [5] deals with Dual specificity protein phosphatase 6 (Homo sapiens) (UniProt Q16828). The description is as above. The settings on record: HeLa MKP-3 transfected, phospho-Erk imaging KS statistic; at 10 µM; stronger effect = higher value; cells stimulated with TPA for 15 min.
Assay [6] concerns the target Voltage-gated potassium channel subunit beta-2 (Rattus norvegicus) (UniProt P62483). Briefly: inhibitors of rat Kvbeta2 reductase activity – biochemical, NADPH fluorescence, primary screen (AID 622;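 active = fluorescence slope higher than the sample average by over 3 SD, cut at about -0.22 in these data, passing the limit was not always enough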;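 note: slope of raw intensity against log time taken from 70 to 1610 s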). The settings on record: recombinant KvBeta, 4-cyanobenzaldehyde reduction, at 10 µM, stronger effect = higher value.
Assay [7] has the same target. In words: enhancers of rat Kvbeta2 NADPH turnover – biochemical, NADPH fluorescence, primary screen (AID 623;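 active = NADPH fluorescence slope more negative than the mean of all samples by about 3 SD, 99.7% confidence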;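 note: fluorescence intensity change per second fitted from 20 to 320 s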). The settings on record: Recombinant KvBeta, NADPH fluorescence decrease slope, 10 min; at 10 µM; stronger effect = lower value.
Assay [8] has as its target Alpha-2C adrenergic receptor (Homo sapiens) (UniProt P18825). Briefly: compounds altering alpha2C-coupled GIRK flux – cell-based, HEK293 alpha2C/GIRK1/2, thallium flux, primary screen (AID 624;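 active = fluorescence slope after compound addition differing from the mean of all screened samples at 99.7% confidence, in either direction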;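 note: slope of fluorescence ratio to pre-addition baseline per second over 15 to 24 s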). The settings on record: thallium flux BTC fluorescence, at 10 µM, actives lie on both sides.
The nature of assay [9]: inhibitors of larval lipid processing in zebrafish, primary screen, whole organism, PED6 fluorescence, gall bladder and intestine (AID 686;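 active = a full or partial loss of lipid-probe fluorescence in the fish gall bladder, intestine or both, judged by eye; inactive = no fluorescence loss, or compound toxic to the fish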;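 note: larvae 5 to 7 days old with five fish per well; signal comes from phospholipase A2 cleavage of quenched PED6 carried via bile; overnight exposure to compound and PED6 before scoring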). The settings on record: Zebrafish larvae PED6 lipid processing, fluorescence scoring; screened at 20 µM (by protocol).
Assay [10] is described as follows: loss of swimming-algae plug formation – whole organism, Chlamydomonas reinhardtii, WT vs cilia-less mutant, absorbance, 96-well, primary screen (AID 463189).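 Note: 0% = wild type cc124 cells in DMSO and 100% = ciliumless bld1 mutant cells.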 The following applies: Chlamydomonas reinhardtii gravitaxis, OD600 absorbance, 2 days; at 10 µM; stronger effect = higher value.
Assay [11] is described as follows: blockers of RIG-like receptor reporter activation – cell-based, Sendai virus stimulus, luciferase, 10K MLSCN set, TLR/RLR signaling modifier project, primary screen (AID 602276;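 active = inhibition at or above 50% at 10 µM; inactive = inhibition below 50%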;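 note: firefly luciferase from ISG56 promoter only with Renilla not read in this screen; 0% = Sendai virus plus DMSO and 100% = medium plus DMSO without virus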). The following applies: HEK293 RL24 IRF3 luciferase reporter, at 10 µM, stronger effect = higher value. (In general: A reporter such as luciferase makes a cellular process visible.)
Assay [12] can be described thus: TLR3 IRF3 reporter activation blockers – cell-based, poly I:C stimulus, luciferase, 10K MLSCN set, primary screen (AID 602277;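 active = inhibition of the reporter signal at or above 50%; inactive = inhibition below 50%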). The following applies: HEK293-TLR3 RL24 IRF3 luciferase reporter, at 10 µM, stronger effect = higher value.
Setting [13] is: measured here: cell density z-score.
Where [14] appears, read: measured here: nuclear c-Myc green intensity z-score.
The mark [15] stands for this setting: measured here: nuclear pErk red intensity z-score, stronger effect = higher value.

Dual specificity protein phosphatase 6 (Homo sapiens), sequence (Q16828 whole entry, looked up): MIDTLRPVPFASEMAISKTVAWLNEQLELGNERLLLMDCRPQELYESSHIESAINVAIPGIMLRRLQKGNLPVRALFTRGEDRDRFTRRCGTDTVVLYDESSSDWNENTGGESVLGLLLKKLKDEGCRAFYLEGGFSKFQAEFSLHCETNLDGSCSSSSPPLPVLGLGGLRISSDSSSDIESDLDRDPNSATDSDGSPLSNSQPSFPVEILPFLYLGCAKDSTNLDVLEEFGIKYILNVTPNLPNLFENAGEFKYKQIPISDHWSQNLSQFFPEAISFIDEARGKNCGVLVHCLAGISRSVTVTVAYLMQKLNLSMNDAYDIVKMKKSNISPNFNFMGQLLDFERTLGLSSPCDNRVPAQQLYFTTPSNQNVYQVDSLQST
Alpha-2C adrenergic receptor (Homo sapiens), sequence (P18825 whole entry, looked up): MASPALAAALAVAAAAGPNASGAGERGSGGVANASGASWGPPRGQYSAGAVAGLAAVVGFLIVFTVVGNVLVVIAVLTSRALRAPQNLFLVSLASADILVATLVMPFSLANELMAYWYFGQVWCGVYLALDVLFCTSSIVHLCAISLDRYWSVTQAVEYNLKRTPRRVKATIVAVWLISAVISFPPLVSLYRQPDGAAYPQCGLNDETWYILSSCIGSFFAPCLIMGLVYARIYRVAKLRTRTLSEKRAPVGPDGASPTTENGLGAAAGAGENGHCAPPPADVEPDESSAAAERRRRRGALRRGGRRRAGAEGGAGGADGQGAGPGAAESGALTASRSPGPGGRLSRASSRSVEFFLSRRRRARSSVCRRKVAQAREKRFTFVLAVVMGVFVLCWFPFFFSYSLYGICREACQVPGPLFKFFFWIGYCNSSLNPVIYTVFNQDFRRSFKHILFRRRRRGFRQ
Voltage-gated potassium channel subunit beta-2 (Rattus norvegicus), sequence (P62483 whole entry, looked up): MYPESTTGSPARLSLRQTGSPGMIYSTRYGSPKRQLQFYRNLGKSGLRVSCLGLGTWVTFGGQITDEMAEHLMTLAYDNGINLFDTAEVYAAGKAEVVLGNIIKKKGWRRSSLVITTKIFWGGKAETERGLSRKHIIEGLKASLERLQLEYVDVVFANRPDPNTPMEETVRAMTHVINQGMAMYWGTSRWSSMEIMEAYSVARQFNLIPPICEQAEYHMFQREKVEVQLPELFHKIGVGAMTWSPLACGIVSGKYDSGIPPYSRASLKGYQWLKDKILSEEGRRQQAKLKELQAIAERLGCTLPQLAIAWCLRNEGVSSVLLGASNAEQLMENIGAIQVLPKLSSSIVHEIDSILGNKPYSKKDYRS

For `Cc1cc(N2CCN(C3CCCC3)CC2)n2c(nc3ccccc32)c1C#N`, the cell count in [1] was determined as 582. Besides, the inhibition is -4.5% (inactive) in [1]; 6.5% (inactive) in [3]; 17.8% (inactive) in assay [5]; -3.52% (inactive) in [10]; 24.6% (inactive) in assay [11]; 39% (inactive) in [12]. Moreover, the inhibition of aggregation in assay [2] was 36.4% (active). Further, the nuclei count in [2] came to 57.7%; in assay [3], 110%. The z-score is 1.58 in assay [4] (setting [13]), 0.862 in [4] (setting [14]) and -0.0668 in assay [4] (setting [15]). In [6], the fluorescence slope was -0.33 (inactive). Also, the NADPH fluorescence slope in [7] was -3.1e-05 (inactive). Moreover, the slope in [8] is 0.00579 (inactive). Moreover, the compound was called inactive in assay [9].
In the case of `COc1ccc(Nc2nc(Nc3ccc(OC)cc3)nc(-n3[nH]c(=O)c(C)c3C)n2)cc1`, in [1], the cell count was 656. In addition, the inhibition in [1] was -10.8% (inactive); in [3], -17.7% (inactive); in [5] it was 13.9% (inactive); in assay [10] it was 2.29% (inactive); in assay [11] it was 22.1% (inactive); in assay [12], 8.22% (inactive). In addition, the inhibition of aggregation in [2] was 0.5% (inactive). The figures for the nuclei count in assay [2] and in assay [3] were 124% and 122%, respectively. Besides, the z-score in [4] (setting [13]) was -0.0693; in assay [4] (setting [14]), 1.31; in assay [4] (setting [15]) it was 0.0692. In [6], the fluorescence slope is -0.474 (inactive). For the same compound, in assay [7], the NADPH fluorescence slope is -5.6e-05 (inactive). Also, the slope in [8] was 0.00543 (inactive). For the same compound, in assay [9], the compound was called inactive.
`CCOC(=O)c1c(C)n(C)c2ccc(OC)c(NC(=O)CCN3CCSCC3)c12`: the cell count in assay [1] was determined as 476. Also, the inhibition in assay [1] was 3% (inactive); in assay [3], -134% (inactive); in [5], -9.66% (inactive); in assay [10] it was 4.14% (inactive); in assay [11] it was 24.4% (inactive); in assay [12], 28.3% (inactive). Moreover, the inhibition of aggregation in [2] was 5.7% (inactive). Also, the nuclei count in assay [2] was found to be 112%; in [3] it was 114%. Besides, the values for the z-score in assay [4] (setting [13]), in assay [4] (setting [14]) and in assay [4] (setting [15]) were -2.21, 0.452 and 0.641, respectively. Further, in assay [6], the fluorescence slope is -0.464 (inactive). Further, the NADPH fluorescence slope in assay [7] is -6.9e-05 (inactive). For the same compound, the slope in assay [8] is 0.00572 (inactive). Further, the outcome in [9] was inactive.
Take `C[C@]12CCC(=O)C=C1CC[C@@H]1[C@@H]2C(=O)C[C@@]2(C)[C@H]1CC[C@]2(O)C(=O)CO`: the cell count in [1] is 603. Besides, the inhibition is -6% (inactive) in [1]; -119% (inactive) in [3]; -4.44% (inactive) in [5]; -0.81% (inactive) and 2.73% (inactive) in assay [10]; 10.2% (inactive) in assay [11]; 21.1% (inactive) in [12]. The inhibition of aggregation in assay [2] is 21.4% (inactive). Moreover, the nuclei count came out at 102% in [2] and 120% in assay [3]. Moreover, the values for the z-score in [4] (setting [13]), in assay [4] (setting [14]) and in assay [4] (setting [15]) were -0.503, -1.16 and 1.19, respectively. Also, the fluorescence slope in assay [6] is -0.503 (inactive). Further, the NADPH fluorescence slope in [7] was -3.1e-05 (inactive). The slope in assay [8] is 0.00463 (inactive). The outcome in [9] was inactive.
Take `Cc1nn(C)cc1C1C2=C(CC(C)(C)CC2=O)OC2=C1C(=O)CC(C)(C)C2`: the cell count in [1] was 616. Further, the inhibition is -2.2% (inactive) in [1]; -77.9% (inactive) in assay [3]; 2.46% (inactive) in [5]; 1.65% (inactive) in [10]; 10.6% (inactive) in assay [11]; 18% (inactive) in [12]. Besides, the inhibition of aggregation in [2] was 2.2% (inactive). The nuclei count in [2] is 108%; in [3] it was 140%. In addition, the z-score in assay [4] (setting [13]) is 0.812; in assay [4] (setting [14]) it was 0.307; in assay [4] (setting [15]), -0.678. Also, the fluorescence slope in assay [6] was -0.337 (inactive). In assay [7], the NADPH fluorescence slope is -6.9e-06 (inactive). In addition, the slope in assay [8] is 0.00477 (inactive). Further, the call in [9] was inactive.
As to `CC(=O)NS(=O)(=O)c1ccc(N)cc1`, in [1], the cell count came to 651. The inhibition in assay [1] was 7.7% (inactive); in assay [3], -106% (inactive); in [5], 14.6% (inactive); in assay [10] it was 46.5% (inactive); in assay [11], 11.7% (inactive); in [12], 26.8% (inactive). In addition, in assay [2], the inhibition of aggregation was 12.5% (inactive). In addition, the nuclei count in assay [2] was found to be 97.6%; in [3] it was 120%. For the same compound, the z-score in assay [4] (setting [13]) is -1.23; in assay [4] (setting [14]) it was 1.33; in [4] (setting [15]), -0.291. Also, the fluorescence slope in assay [6] is -0.508 (inactive). In assay [7], the NADPH fluorescence slope is -4.5e-05 (inactive). Further, the slope in assay [8] is 0.00641 (inactive). Besides, the call in [9] was inactive.
Regarding `CC1CCc2cc(F)cc3c(O)c(C(=O)Nc4cnccn4)c(=O)n1c23` (stereo not given), the cell count in assay [1] came out at 457. For the same compound, the inhibition in assay [1] is -7.7% (inactive); in assay [3], -40.6% (inactive); in assay [5] it was 17.5% (inactive); in assay [10], -9.12% (inactive); in assay [11] it was 13.2% (inactive); in [12], 21.7% (inactive). In addition, the inhibition of aggregation in assay [2] was 3.8% (inactive). Also, the figures for the nuclei count in assay [2] and in [3] were 99.3% and 99.4%, respectively. The z-score in [4] (setting [13]) turned out to be 0.762; in [4] (setting [14]) it was 0.74; in assay [4] (setting [15]), 0.103. In assay [6], the fluorescence slope is -0.351 (inactive). Also, the NADPH fluorescence slope in assay [7] is 2e-05 (inactive). For the same compound, the slope in [8] was 0.0057 (inactive). Further, the outcome in assay [9] was inactive.
Consider `O=C(CSc1nnc(-c2ccco2)c(-c2ccco2)n1)Nc1ccccc1`, for which the cell count in assay [1] was found to be 582. Further, the inhibition is -9.5% (inactive) in [1]; -30.7% (inactive) in [3]; 1.6e-07% (inactive) in assay [5]; 17.3% (inactive) in [10]; -13.8% (inactive) in [11]; 6.55% (inactive) in assay [12]. For the same compound, in assay [2], the inhibition of aggregation was -9.2% (inactive). The nuclei count in assay [2] came to 100%; in assay [3], 123%. In addition, the z-score was 0.318 in assay [4] (setting [13]), -1.08 in assay [4] (setting [14]) and 1.26 in [4] (setting [15]). Besides, the fluorescence slope in [6] is -0.358 (inactive). For the same compound, the NADPH fluorescence slope in assay [7] was -1.6e-05 (inactive). Also, in [8], the slope is 0.00359 (inactive). The outcome in [9] was inactive.
Consider `CSC1=C(C#N)C(C)CC(=O)N1` (stereo not given), for which the cell count in assay [1] is 552. For the same compound, the inhibition in assay [1] is -5.8% (inactive); in [3], 1.9% (inactive); in [5], -5.89% (inactive); in assay [10], 19.4% (inactive); in assay [11], 13.8% (inactive); in assay [12] it was 12.5% (inactive). Also, the inhibition of aggregation in [2] is -2% (inactive). Also, the nuclei count in [2] came to 112%; in assay [3] it was 108%. The z-score in assay [4] (setting [13]) is -0.957; in [4] (setting [14]), -0.437; in assay [4] (setting [15]), 0.604. For the same compound, the fluorescence slope in [6] was -0.51 (inactive). Moreover, the NADPH fluorescence slope in assay [7] is -6.2e-05 (inactive). Moreover, the slope in assay [8] was 0.00463 (inactive). Besides, the outcome in assay [9] was inactive.
As for `CCN(CC)CCNC(=O)c1cc(Cl)c(N)cc1OC`, the cell count in assay [1] is 552. For the same compound, the inhibition in [1] is -4.5% (inactive); in [3], -17.3% (inactive); in [5] it was -0.493% (inactive); in [10] it was 8.75% (inactive) and -3.64% (inactive); in [11], -8.87% (inactive); in assay [12], 30.5% (inactive). The inhibition of aggregation in assay [2] was 5.6% (inactive). In addition, the results for the nuclei count in [2] and in assay [3] were 106% and 120%, respectively. The z-score in assay [4] (setting [13]) is 0.156; in assay [4] (setting [14]), -0.776; in [4] (setting [15]), 0.343. In assay [6], the fluorescence slope was -0.444 (inactive). Further, in [7], the NADPH fluorescence slope was 4.3e-05 (inactive). Besides, in [8], the slope is 0.00461 (inactive). Besides, the call in assay [9] was inactive.

(Values after PubChem BioAssay.)
